The values below come from PubChem BioAssay AID588852 (The Scripps Research Institute Molecular Screening Center, 2011).

About 4,600 (1.3%) of roughly 360,000 compounds were called active. Only a selection was taken, and actives are over-represented in it overall. Unmarked numbers belong to inactive results.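 How the source made its calls: active means percent inhibition above its own plate's cutoff, namely the mean of that plate's compound wells plus 3 SD; inactive means the rest.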

By inhibition is commonly meant the change of the read-out against control, counted positive when it falls.

This test deals with Muscarinic acetylcholine receptor M1 (Homo sapiens) (UniProt P11229). In words: human M1 muscarinic receptor antagonists, primary screen, CHO-K1 cells, Fluo-8 calcium fluorescence, 1536-well (AID 588852).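 Further: peak over basal fluorescence ratio during 140 s after agonist addition; 0% = ACh EC80 plus DMSO and 100% = DMSO alone without agonist.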 To be noted: CHO-K1 hM1, Fluo-8 calcium fluorescence, ACh EC80 antagonist; at 3 µM; stronger effect = higher value.
Chain of Muscarinic acetylcholine receptor M1 (Homo sapiens) (P11229 whole entry, looked up): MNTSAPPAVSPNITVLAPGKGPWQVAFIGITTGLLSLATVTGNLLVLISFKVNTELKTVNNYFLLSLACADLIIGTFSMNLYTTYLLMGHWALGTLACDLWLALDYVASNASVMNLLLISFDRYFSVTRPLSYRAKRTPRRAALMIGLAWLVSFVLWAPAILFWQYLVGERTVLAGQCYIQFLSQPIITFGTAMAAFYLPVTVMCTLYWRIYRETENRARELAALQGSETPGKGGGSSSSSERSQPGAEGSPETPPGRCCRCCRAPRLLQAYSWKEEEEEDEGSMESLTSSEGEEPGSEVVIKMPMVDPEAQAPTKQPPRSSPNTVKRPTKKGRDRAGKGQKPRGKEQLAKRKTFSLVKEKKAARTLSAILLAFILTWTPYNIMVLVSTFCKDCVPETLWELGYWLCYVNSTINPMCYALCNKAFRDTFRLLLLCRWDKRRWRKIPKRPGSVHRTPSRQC
As to `Fc1ccccc1CCNc1nnnn1-c1ccccc1`, the inhibition is -15.4%. In the case of `CC(=O)Nc1ccc(CN2CCC(Oc3ccc(C(=O)N4CCCC4)cc3)CC2)cc1` it was 53.8% (active). As for `Cc1ccc(S(=O)(=O)NCCC(=O)NC2CCN(Cc3ccccc3)CC2)cc1`, the figure is -6.1%; as for `Cc1nc(COc2cc3oc(=O)cc(C)c3cc2Cl)cs1`, -7.17%; as for `Cc1ccc(CN2CCN(Cc3ccc4ncccc4c3)CC2CCO)cc1` (centres undefined), 5.31%.

`CCCC1=Nc2cc(C(=O)NCCN3CCCC3)ccc2Sc2ccccc21`: the inhibition was 44% (active). As for `CN(C)S(=O)(=O)N1CCC(Oc2cccc(C(=O)NCCCC3CCCC3)c2)CC1`, the figure is 26.7%; as for `CC(=O)c1ccc(S(=O)(=O)Nc2ccc(C(=O)NCC(c3ccccc3)N(C)C)cc2)cc1` (centres undefined), 16.4%; as for `O=C(NC1CCCCC1)c1ccc2c(=O)n(CC3CCCO3)c(=O)[nH]c2c1` (centres undefined), -13.8%.

Take `CSCCC(NC(=O)c1ccco1)C(=O)NCCc1ccc(F)cc1` (centres undefined): the inhibition is 4.11%. As for `Cc1cc(OCCN2CCCC2)cc(C(C)C)c1`, the figure is 82.3% (active); as for `CCCc1noc2c1/C(=N\O)CCC2`, -7.37%.

Consider `C=CCC1(CC=C)CCCN1C(=O)c1cc(COc2ccc(-n3cncn3)cc2)on1`, for which the inhibition was 38.7% (active).

`CN(C)Cc1ccccc1C1(O)c2ccccc2CSc2ccccc21` (centres undefined): the inhibition was 20.6%. Consider `CCN(Cc1ccccc1)C(=O)CN1C(=S)NC(C)(C)CC1C` (centres undefined), for which the inhibition was -5.27%. As for `Cc1cccc(OCC(=O)OCC(=O)Nc2ccc(Cl)cn2)c1`, the figure is -3.17%. Consider `COc1ccccc1NC(=S)N1CCN(c2ccc(F)cc2)CC1`, for which the inhibition is -20.2%. In the case of `COc1cccc(OCc2cc(C(=O)N3CCN(C(=O)c4ccco4)CC3)no2)c1` it was -3.65%. As for `Cc1ccc(S(=O)(=O)N2CCN(Cc3cccc(C)c3O)CC2)cc1`, the figure is 4.67%. As for `Cc1ccccc1C(OCC(O)CN1CCCCC1CCO)c1ccccc1` (centres undefined), the figure is 28.9% (active). For `NC(=O)C1(N2CCCC2)CCN(Cc2ccccc2)CC1`, the inhibition is 2.73%. As for `C[C@H](NC(=O)CC[C@H]1O[C@@H](n2ccc(=O)[nH]c2=O)[C@H](O)[C@@H]1O)c1cccc2ccccc12`, the figure is -22.7%. As for `CNS(=O)(=O)c1cnccc1N1CCN(c2cccc(C)c2)CC1`, the figure is -21.3%; as for `O=C(Nc1cc(Br)ccc1F)c1nc[nH]c1C(=O)NCc1ccccc1`, -2.93%; as for `N#C/C(=C/c1ccc(N2CCOCC2)o1)C(=O)N1CCOCC1`, -3.41%. As for `O=C(CN1CCN(c2ccccc2O)CC1)NC(=O)NCc1ccccc1`, the figure is -3.68%.

For `CNC[C@H]1OCc2cnnn2CCCC(=O)N([C@H](C)CO)C[C@@H]1C`, the inhibition was -31.6%. In the case of `O=C(Cc1ncc(C(F)(F)F)cc1Cl)Nc1cccc(Br)c1` it was 0.3%; in that of `O=C(COC(=O)/C=C/c1ccc(Br)o1)Nc1cccc(S(=O)(=O)N2CCOCC2)c1`, -15.6%; in that of `O=C1c2ccccc2C(c2nc3ccccc3[nH]2)N1c1ccccc1` (centres undefined), -32.7%. As for `O=C(NNS(=O)(=O)c1ccc(Cl)cc1)C1CCN(Cc2ccccc2)CC1`, the figure is 57.4% (active). In the case of `COc1ccccc1CNC(=O)CCCn1c(=O)c2ccccc2n(CC(=O)NC2CCCC2)c1=O` it was -13.2%; in that of `CCN1C(=O)C(C(=O)NC(C)c2ccccc2)C2CC1(C)Oc1ccccc12` (centres undefined), -3.28%; in that of `COc1ccc(S(=O)(=O)NC(C)C(=O)N2CCCCCC2)cc1` (centres undefined), -12.2%.

For the compound `C[C@H]1CN([C@@H](C)CO)C(=O)CCCn2nncc2CO[C@@H]1CN(C)Cc1ccc(Oc2ccccc2)cc1`, the inhibition is 35.8% (active). In the case of `CCCOc1ccc(F)cc1-c1cc(C(=O)Nc2ccc(F)cc2)[nH]n1` it was 34.5% (active). As for `Cc1nc(-c2nnc(SCC(=O)Nc3cc(C(F)(F)F)cc(C(F)(F)F)c3)n2C)cs1`, the figure is -3.69%. In the case of `Cc1ccc([C@H]2N[C@]3(CCCN(Cc4ccccc4)C3=O)[C@H]3C(=O)N(Cc4ccccc4)C(=O)[C@@H]23)cc1` it was -11.4%; in that of `CCCCNC(=O)CSc1nc2ccc(NC(=O)CSc3nnc(COc4ccccc4C)n3C)cc2s1`, -13.4%; in that of `Cc1ccccc1NC(=O)COc1cccc2c1CCNC2=O`, -7.58%. As to `FC(F)(F)c1cccc(NC(=S)Nc2cccc(Cl)c2)c1`, the inhibition was 27.5% (active). In the case of `CC(C)C[C@H]1CNC(=S)N1C[C@H]1CCCN1C[C@H](Cc1ccc(O)cc1)N1C[C@H](Cc2ccc(O)cc2)N(CC2CCCCC2)C1=S` it was 1.57%. In the case of `CCCC(=O)N1CCC1(C)C(=O)NCc1ccc(SC)cc1` (centres undefined) it was -8.63%. As for `CC(=O)N[C@@H](C)C(=O)N1CCC(n2nccc2NC(=O)CCCc2ccccc2)CC1`, the figure is -3.58%; as for `CCCCC(=O)NNC(=S)NC(=O)C(c1ccccc1)c1ccccc1`, 68.7% (active). As to `COc1ccc(OC)c(C2C3=C(N=c4s/c(=C\c5cccc(O)c5)c(=O)n42)c2ccccc2CC3)c1` (centres undefined), the inhibition is -14.9%. Turning to `COc1ccccc1OCCCCCCN1CCN(C)CC1`, the inhibition was -0.37%.

Regarding `COc1ccc(C2c3c(C)nn(-c4ccccc4)c3NC(=O)N2c2ccccc2)cc1` (centres undefined), the inhibition was -12.4%. As for `COCCn1c(=S)[nH]c2cc(C(=O)NCCc3ccc(OC)c(OC)c3)ccc2c1=O`, the figure is -6.48%; as for `CCc1ccc(C(=O)OCC(=O)NCC(F)(F)F)cc1`, -11.6%. As for `COc1ccc(C(CNC(=O)c2cccc(S(=O)(=O)Nc3ccc(Br)cc3)c2)N(C)C)cc1` (centres undefined), the figure is -2.85%; as for `Cc1ccc(S(=O)(=O)Nc2ccc3ncccc3c2)cc1`, 28.8% (active). As for `CC1CCCN(CCOCCOc2ccccc2-c2ccccc2)C1` (centres undefined), the figure is 5.61%; as for `COc1ccccc1CNS(=O)(=O)c1cc(C(=O)NCc2ccccn2)c(Cl)cc1Cl`, 5.67%. Turning to `Cc1cc(C)cc(NC(=O)C(OC(=O)c2ccc(O)cc2)c2ccccc2)c1` (centres undefined), the inhibition is 29.5% (active). As to `Cc1cc(OC(=O)c2ccc(Cl)cc2)cc(=O)n1C`, the inhibition is -25.4%. In the case of `COc1ccccc1NC(=S)NC(=O)C(C)C` it was -7.13%; in that of `CC(C)(C)NC(=O)CSC(=Nc1ccccc1F)NC#N`, -1.14%; in that of `Clc1ccccc1Nc1nc(NCc2cccs2)nc2ccsc12`, 7.85%. As for `COc1ccccc1N(CC(=O)Nc1c(C)n(C)n(-c2ccccc2)c1=O)S(=O)(=O)c1ccccc1`, the figure is -20.5%. Turning to `CCCN1C2CCCC1CC(NC(=O)c1cccc(OC)c1)C2` (centres undefined), the inhibition was -14.2%. For `CCCC(=O)N1CCC1(C)C(=O)Nc1ccc(-n2cncn2)cc1` (centres undefined), the inhibition is -15.8%. As for `NC1=NC(=O)C2(COC(c3ccccc3Cl)OC2)S1` (centres undefined), the figure is -9.62%; as for `CN(Cc1ccccc1)C(=O)CSc1nc2ccccc2[nH]1`, -5.93%. In the case of `O=C(CC(O)(C(F)(F)F)C(F)(F)F)Nc1ccc(Cl)c(Cl)c1` it was 41.1% (active); in that of `CN(C)Cc1c(C(=O)N/N=C/c2ccccc2OCc2ccc(F)cc2)nnn1-c1nonc1N`, -17.7%. Take `Cc1c(CN2CCC(C)CC2)c(=O)n(-c2ccccc2)n1C`: the inhibition was 8.27%. As for `COc1ccc(-c2cc(NC=O)c3ncc(-c4ccccc4)n3c2)cc1OC`, the figure is 4.7%; as for `CCCC1=Nc2cc(C(=O)NCc3ccco3)ccc2Sc2ccccc21`, 13.6%; as for `C[C@@H]1CN([C@@H](C)CO)C(=O)c2cc(Br)cnc2O[C@H]1CN(C)Cc1ccc(-c2ccccc2)cc1`, -3.44%. In the case of `O=C(NC1CCCCC1)C1CCC(CNS(=O)(=O)c2ccccc2)CC1` (centres undefined), the inhibition is 2.63%. As for `COc1cccc(CN(C)CC(O)COC(c2ccccc2)c2ccccc2C)c1` (centres undefined), the figure is 16.4%; as for `COc1ccc(NC(C(=O)Nc2cccc(C(C)=O)c2)c2ccccc2)cc1` (centres undefined), -3.24%; as for `COc1ccc(S(=O)(=O)NCCOc2ccccc2)cc1F`, -7.76%.

In the case of `COCCCNCCOCCOc1ccc(Cl)cc1Br`, the inhibition is -3.69%. In the case of `CCc1noc(C)c1C(=O)N1CCCSC1=Nc1ccccc1OC` it was 3.24%; in that of `Cc1nc2c(OCc3ccc(Cl)cc3)cccn2c1N(C)Cc1cccs1`, 38.4% (active); in that of `Cc1ccc(C(=O)Nc2ncccc2C)cc1S(=O)(=O)N1CCOCC1`, -9.39%. Regarding `O=C(Nc1ccccc1Cl)/C(Cl)=C(\Cl)S(=O)c1ccccc1` (centres undefined), the inhibition is -6.91%. As for `CCOC(=O)c1ccccc1NS(=O)(=O)c1c(C)nc2sccn2c1=O`, the figure is 6.39%; as for `CCC(C)C(CO)NC(=O)/C=C/[C@H]1O[C@@H](n2cnc3c(NC(=O)c4ccccc4)ncnc32)[C@H](O)[C@@H]1O` (some centres undefined), 3.77%. In the case of `CC(=O)Nc1ccc(CNc2nc(NCCN(C)C)nc3cc(-c4ccccc4)sc23)cc1` it was -17.6%; in that of `Cc1ccc(O)c(NC(=S)NC(=O)COc2ccc(Br)cc2)c1`, 34.7% (active); in that of `COc1ccc(C(C)(O)c2nc(-c3ccc(C)c(C)c3)cs2)cc1` (centres undefined), 6.49%. Consider `Oc1ccccc1N1CCN(c2ncnc3sc(-c4ccccc4)cc23)CC1`, for which the inhibition was 25.7% (active). In the case of `Cc1ccc(C)c(N2CCN(C(=O)CCCn3c(=O)c4cccn4c4cccnc43)CC2)c1` it was -0.03%; in that of `CCC(C)N1C(=O)S/C(=C/c2ccc(Sc3nc4ccccc4[nH]3)o2)C1=O` (centres undefined), 32.9% (active). As for `O=C(c1cccs1)N1CCC(c2nc3ccccc3s2)CC1`, the figure is -0.25%; as for `CCOC(=O)c1[nH]c2ccc(OC)cc2c1NC(=O)N1CCOCC1`, -21.5%.
